A short description of experiment [1]: hESC survival regulators, cell-based (AID 493140; call rule not given here;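 further: cells exposed to compounds for four days before counting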). The settings on record: human embryonic stem cell survival screen; stronger effect = higher value.
Experiment [2] is described as follows: circadian clock period modulators, cell-based, LOPAC library, luminescence reporter (AID 2774; call rule not given here;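 further: values are relative to mean of DMSO wells on each plate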). The settings on record: circadian reporter cells, at 7 µM, actives lie on both sides.
For experiment [3], the system named is Hepatitis C virus NS3 helicase. The experiment can be described thus: HCV NS3 helicase inhibitors, primary screen, biochemical, fluorescence polarization, LOPAC1280 library (AID 687035; in the data active means inhibition above about 37%). The settings on record: Purified HCV NS3 helicase, Cy5-dT15 ssDNA binding fluorescence polarization; stronger effect = higher value; concentration not given here.
Experiment [4] in a line: Cy5 fluorescence quenching or enhancement artefacts, artefact control for HCV NS3 helicase inhibitor project, biochemical, LOPAC1280 (AID 687037; call rule not given here). The note with it: Cy5-DNA-NS3h complex fluorescence interference counterscreen.
Experiment [5] can be described thus: LFS_MB_1R medulloblastoma cell growth inhibition, synergistic combos for chromothripsis tumors, cisplatin or BGB combos (AID 1671452).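 Further: cells exposed for 96 hours before readout.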 The note with it: LFS_MB_1R medulloblastoma cells, stronger effect = higher value.
Experiment [6] in a line: CRL2098 osteosarcoma cell growth inhibition, synergistic combos for chromothripsis tumors, BGB or cisplatin IC20 combos (AID 1671454).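 Further: cells exposed for 96 h before readout; 0% = vehicle DMSO and 100% = killing by high DMSO.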 The note with it: CRL2098 osteosarcoma cells, drug combinations, stronger effect = higher value.
Experiment [7] in a line: HD-MB03 medulloblastoma cell growth inhibition, synergistic combos for chromothripsis tumors, BGB or cisplatin IC20 combos (AID 1671455; in the data active means inhibition above about 83%;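 further: 0% = vehicle DMSO and 100% = high DMSO as cytotoxic control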). The settings on record: HD-MB03 medulloblastoma cells, stronger effect = higher value.
Experiment [8] is described as follows: UWB1.289 ovarian carcinoma cell growth inhibition, synergistic combos for chromothripsis tumors, BGB or cisplatin combos (AID 1671456).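 Further: cells exposed to compound for four days; 0% = vehicle DMSO and 100% = killing by high DMSO.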 The note with it: UWB1.289 ovarian carcinoma cells, stronger effect = higher value.
A short description of experiment [9]: LFS_MB_2R medulloblastoma cell growth inhibition, synergistic combos for chromothripsis tumors, cisplatin combos (AID 1671457).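 Further: cells exposed to compound for four days before readout.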 The settings on record: LFS_MB_2R medulloblastoma cells, stronger effect = higher value.
The nature of experiment [10]: MDA-MB-436 breast carcinoma cell growth inhibition, synergistic combos for chromothripsis tumors, BGB or cisplatin combos (AID 1671458; call rule not given here;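 further: cells exposed for 96 hours; 0% = vehicle DMSO and 100% = killing by high DMSO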). The settings on record: MDA-MB-436 breast carcinoma growth inhibition, drug combinations, stronger effect = higher value.
Experiment [11] can be described thus: UWB1.289_BRCA1 ovarian cancer growth, cell-based, BGB or cisplatin combinations (AID 1671459). The note with it: UWB1.289 BRCA1 ovarian carcinoma, drug combinations, stronger effect = higher value.
The nature of experiment [12]: human astrocyte viability loss, single and combined drugs, cytotoxicity control for chromothriptic childhood tumor combination screen, cell-based, BGB or cisplatin IC20 combos (AID 1671460).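 Further: cells exposed to compounds for 96 hours before viability readout; 0% = vehicle and 100% = killing control.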 The settings on record: Human astrocytes, drug combinations, stronger effect = higher value.
Experiment [13] is described as follows: growth inhibition of BT084 medulloblastoma cells, cell-based, ICGC_MB145, cisplatin and BGB IC40 combos (AID 1671461).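 Further: cells exposed to drugs for 96 hours; 0% = vehicle DMSO and 100% = high DMSO full killing control.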 The settings on record: drug combinations, stronger effect = higher value.
Experiment [14] is described as follows: growth inhibition of RCMB18 medulloblastoma cells, cell-based, cisplatin and BGB IC40 combos (AID 1671462).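 Further: cells exposed to compound for four days.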 The note with it: stronger effect = higher value.
A short description of experiment [15]: growth inhibition of CRL1545 osteosarcoma cells, cell-based, cisplatin and BGB IC20 combos (AID 1671464).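 Further: cells exposed to compound for 96 hours before readout; 0% = vehicle DMSO and 100% = high DMSO killing control.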 The note with it: stronger effect = higher value.
Setting [16] is: measured here: combination with BGB IC40, at 0.05 µM.
[17] abbreviates: measured here: combination with cisplatin, at 0.5 µM.
Where [18] appears, read: measured here: combination with cisplatin, at 5 µM.
Setting [19] is: measured here: combination with BGB at IC20, at 0.5 µM.
Where [20] appears, read: measured here: combination with cisplatin at IC20, at 0.5 µM.
Setting [21] is: measured here: combo with BGB at IC20, at 0.5 µM.
Setting [22] is: measured here: combo with cisplatin at IC20, at 0.5 µM.
[23] abbreviates: measured here: inhibition with BGB combination, at 0.05 µM.
Where [24] appears, read: measured here: inhibition with cisplatin combination, at 0.05 µM.
The mark [25] stands for this setting: measured here: BGB combination, at 0.5 µM.
Where [26] appears, read: measured here: BGB combination, at 5 µM.
The mark [27] stands for this setting: measured here: cisplatin combination, at 0.5 µM.
[28] abbreviates: measured here: cisplatin combination, at 5 µM.
Setting [29] is: BGB combination, concentration series, at 5 µM.
Where [30] appears, read: cisplatin combination, concentration series, at 5 µM.
Where [31] appears, read: measured here: combo with BGB IC20, at 0.5 µM.
Where [32] appears, read: measured here: combo with cisplatin IC20, at 0.5 µM.
The mark [33] stands for this setting: cisplatin combination, at 0.5 µM.
Setting [34] is: measured here: BGB IC40 combination 0.05 uM, at 0.05 µM.
Setting [35] is: measured here: BGB IC40 combination, at 0.05 µM.
Setting [36] is: measured here: with BGB IC20 combination, at 0.5 µM.
Where [37] appears, read: measured here: with cisplatin IC20 combination, at 0.5 µM.

Structures are written as SMILES. Activity calls are given as the source filed them. Unless noted, no stated cut-off is given here; in the data, active means inhibition above about 80%; inactive means the rest.

With `N#C/C(=C\c1ccc(O)c(O)c1)C(N)=O`, the survival in experiment [1] is 73 (inactive).
On to `N#C/C(=C\c1ccc(O)c(O)c1)C(=O)NCCCc1ccccc1`, for which the period change in experiment [2] was 0.005 h (inactive). Moreover, the inhibition in experiment [3] was -2% (inactive). For the same molecule, in experiment [4], the fluorescence ratio (interference) is 1 (inactive).
For the molecule `COc1cc2c(cc1C(F)(F)F)N(C(=O)Nc1cc(F)cc(-c3cccnc3)c1)CC2`, in experiment [2], the period change is 0.195 h (inactive).
For the molecule `Cc1nc2sccn2c(=O)c1CCN1CCC(=C(c2ccccc2)c2ccc(F)cc2)CC1`, the period change in experiment [2] was -0.05 h (inactive). For the same molecule, in experiment [3], the inhibition is -1% (inactive). The fluorescence ratio (interference) in experiment [4] was 1 (inactive).
With `C=CC(=O)c1ccc2ccccc2c1`, the survival in experiment [1] is 46.4 (inactive).
As to `COC(=O)c1c(-c2cc(OC)c(OC)c(OC)c2)c2ccnc(OCc3ncccn3)c2c(=O)n1Cc1ccnc(C)c1`, the period change in experiment [2] is 0.03 h (inactive).
As to `Cc1cccc(C)c1NC(=O)C[N+](C)(C)C`, the period change in [2] is 0.05 h (inactive).
In the case of `FC(F)(F)c1cc(CO[C@H]2CCCN[C@H]2c2ccccc2)cc(C(F)(F)F)c1`, the period change in experiment [2] is 0 h (inactive).
On the same count and under the same terms, as for `COc1[nH]c2ccc(F)cc2c1C(=O)OCC1CCN(CCNS(C)(=O)=O)CC1`, the figure is -0.015 h (inactive).
Still for that read-out and setting: next, `CC(C)C1C2CCC(C2)C1N` (configuration not stated): -0.025 h (inactive).
On to `O=c1[nH]cnc2ccccc12`, for which the inhibition was -18.8% (inactive) in experiment [5] (at 0.5 µM); -25.1% in experiment [5] (setting [16]); -17.4% in experiment [5] (setting [17]); -38.3% in experiment [5] (setting [18]); -61.6% (inactive) in experiment [6] (at 0.5 µM); -35.5% in experiment [6] (setting [19]). For the same molecule, the inhibition in experiment [6] (setting [20]) is -103%; in experiment [7] (at 0.5 µM), 4.79% (inactive); in experiment [7] (setting [21]) it was 10.7%; in [7] (setting [22]), 11.6%; in experiment [8] (at 0.5 µM), 2.5% (inactive); in experiment [8] (setting [23]), -5.21%. In addition, the inhibition in experiment [8] (setting [24]) is -17.2%; in experiment [9] (at 0.5 µM) it was -8.8% (inactive); in experiment [9] (setting [17]) it was -21.4%; in experiment [9] (setting [18]), -15.8%; in [10] (at 0.5 µM), -5.02% (inactive); in experiment [10] (setting [25]), -15%. The inhibition was -20.2% in experiment [10] (setting [26]); -1.15% in experiment [10] (setting [27]); -18.2% in [10] (setting [28]); 11.1% in experiment [11] (setting [29]); 0.09% (inactive) in [11] (at 0.5 µM); -4.56% in [11] (setting [30]). Also, the inhibition in experiment [12] (at 0.5 µM) is 12.5% (inactive); in [12] (setting [31]), -1.33%; in [12] (setting [32]), 21.8%; in experiment [13] (at 0.5 µM) it was -14% (inactive); in experiment [13] (setting [33]) it was -49.4%; in experiment [13] (cisplatin combination, at 5 µM), -11.8%. Further, the inhibition in [13] (setting [34]) is -51.7%; in experiment [13] (single agent, at 5 µM), 12.2%; in experiment [14] (at 0.5 µM), -16.1% (inactive); in experiment [14] (cisplatin combo, at 5 µM), -26.7%; in experiment [14] (setting [35]), -1.26%; in experiment [14] (setting [17]) it was -25.5%. Further, the inhibition in [14] (single agent, at 5 µM) is -13.2%; in [15] (at 0.5 µM), 0.67% (inactive); in [15] (setting [36]), -3.84%; in experiment [15] (setting [37]) it was 1.34%; in experiment [15] (single agent, at 0.05 µM), -24.3%; in experiment [15] (single agent, at 5 µM) it was -5.49%.
On to `O=C(OCCN1CCCCC1)c1c[nH]c2ccccc12`, for which the period change in experiment [2] is -0.005 h (inactive).
On to `NS(=O)(=O)c1cccc2c1c([N+](=O)[O-])cc1nc(O)c(O)nc12`, for which the period change in experiment [2] is 0.35 h (inactive). The inhibition in experiment [3] was -6% (inactive). Further, in experiment [4], the fluorescence ratio (interference) was 1 (inactive).
Regarding `COc1cc(C=O)c([N+](=O)[O-])cc1OC`, the inhibition in experiment [5] (at 0.5 µM) is -20.1% (inactive); in experiment [5] (setting [16]), -4.39%; in [5] (setting [17]) it was -40%; in experiment [5] (setting [18]), -37.8%; in experiment [6] (at 0.5 µM), -33.8% (inactive); in [6] (setting [19]), -36.3%. The inhibition in experiment [6] (setting [20]) was -11%; in experiment [7] (at 0.5 µM) it was -11.8% (inactive); in experiment [7] (setting [21]), -17.8%; in experiment [7] (setting [22]), -8.28%; in [8] (at 0.5 µM), -8.53% (inactive); in experiment [8] (setting [23]) it was 3.53%. Besides, the inhibition in experiment [8] (setting [24]) is -7.7%; in experiment [9] (at 0.5 µM), -7.6% (inactive); in [9] (setting [17]) it was -4.15%; in [9] (setting [18]) it was 0.394%; in experiment [10] (at 0.5 µM) it was -6.2% (inactive); in experiment [10] (setting [25]) it was -13%. Moreover, the inhibition in experiment [10] (setting [26]) is -6.36%; in [10] (setting [27]) it was 1.75%; in experiment [10] (setting [28]), 6.49%; in experiment [11] (setting [29]) it was 0.582%; in [11] (at 0.5 µM) it was -4.66% (inactive); in experiment [11] (setting [30]) it was -5.09%. In addition, the inhibition in [12] (at 0.5 µM) is -7.65% (inactive); in experiment [12] (setting [31]), -3.78%; in [12] (setting [32]) it was -9.79%; in [13] (at 0.5 µM) it was 1.74% (inactive); in experiment [13] (setting [33]) it was 3.64%; in [13] (cisplatin combination, at 5 µM), -6.4%. Further, the inhibition was 80.8% in experiment [13] (setting [34]); 1.94% in experiment [13] (single agent, at 5 µM); -0.87% (inactive) in experiment [14] (at 0.5 µM); -1.64% in experiment [14] (cisplatin combo, at 5 µM); 1.84% in [14] (setting [35]); 9.53% in [14] (setting [17]). The inhibition in [14] (single agent, at 5 µM) is -21.6%; in experiment [15] (at 0.5 µM) it was -4.03% (inactive); in experiment [15] (setting [36]), -16.1%; in [15] (setting [37]), 2%; in experiment [15] (single agent, at 0.05 µM), -14.2%; in [15] (single agent, at 5 µM), -34.2%.
